About 79,000 compounds went through this panel and 15% of them were active in at least one assay; those are over-represented in the sample as a whole. No stated cut-off is given here; in the data, active means growth inhibition above about 70%; inactive means the rest.
Experiments:
[1] = NCI Yeast Anticancer Drug Screen. Data for the rad50 strain (AID 155);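 further: 0% = growth of vehicle-only cultures of the same strain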; settings: S. cerevisiae rad50 strain growth inhibition; at 50.0 µM; active compounds read high
Method in brief: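 A DNA repair-deficient yeast mutant serves as the test organism; compound-induced growth inhibition is calculated against vehicle-treated cells.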

[2] = NCI Yeast Anticancer Drug Screen. Data for the mec2-1 strain (AID 157); settings: S. cerevisiae mec2-1 strain, at 50.0 µM, active compounds read high
Method in brief: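 Each compound was tested on mec2-1 yeast, a strain altered in DNA damage repair or cell cycle control. Growth inhibition is reported relative to vehicle.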

[3] = NCI Yeast Anticancer Drug Screen. Data for the sgs1 mgt1 strain (AID 161);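 further: 0% = growth of cultures given vehicle only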; settings: S. cerevisiae sgs1 mgt1 strain, at 50.0 µM, active compounds read high
Method in brief: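 Test agents were incubated with a DNA-repair-mutant yeast strain. Growth was then read and compared against vehicle-treated controls.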

[4] = NCI Yeast Anticancer Drug Screen. Data for the cln2 rad14 strain (AID 165);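 further: 0% = growth equal to vehicle treated cultures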; settings: S. cerevisiae cln2 rad14 strain, at 50.0 µM, active compounds read high
Method in brief: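 Test compounds were added to cln2 rad14 yeast cultures; inhibition of growth was then determined by comparison with vehicle treatment.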

[5] = NCI Yeast Anticancer Drug Screen. Data for the bub3 strain (AID 167); settings: S. cerevisiae bub3 mutant strain, at 50.0 µM, active compounds read high
Method in brief: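 Inhibition values come from growth of compound-treated mutant yeast normalised to vehicle-treated controls.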

[6] = NCI Yeast Anticancer Drug Screen. Data for the mlh1 rad18 strain (AID 175); settings: S. cerevisiae mlh1 rad18 strain growth inhibition; at 50.0 µM; active compounds read high
Method in brief: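 Inhibition values reflect reduced growth of mutant yeast versus vehicle-treated controls following compound exposure; the mutations affect DNA damage repair.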

Measured: growth inhibition

COc1ccc(N=Cc2ccc(N(CCC#N)S(=O)(=O)c3ccccc3)cc2C)cc1
inactive: [1] -9.4% | [2] -10.8% | [3] 5.5% | [4] 13.4% | [5] -16.8% | [6] -10%

CCN(CC)c1ccc(N=Nc2ccc(C)cc2)cc1
inactive: [1] -6.7% | [2] -22.5% | [3] -12.5% | [4] -0.4% | [5] -15.8% | [6] 12.1%

CC(C)CCOC(=O)C(O)C(O)C(=O)OCCC(C)C (stereo not drawn)
inactive: [1] 14.2% | [2] 12.5% | [3] -3.05% | [4] -39% | [5] -0.85% | [6] 13.2%

CCOC(=O)N(C)C
inactive: [1] 18.9% | [2] 12.8% | [3] 3.65% | [4] 11.1% | [5] 12.1% | [6] 8%

CCOC(=O)NCC(=O)NCC(=O)NCC(N)=O
inactive: [1] -14.2% | [2] -19.2% | [3] -12.9% | [4] -9.65% | [5] -25.1% | [6] 7.95%

Cc1ccccc1CCCC(C(=O)O)C(=O)O
inactive: [1] -18.8% | [2] -7.75% | [3] 10.8% | [4] -2.8% | [5] -1.55% | [6] 1.75%

O=C1OC(=O)c2c1ccc1ccccc21
inactive: [1] -6% | [2] -21.6% | [3] 6.8% | [4] -8.35% | [5] 0.95% | [6] 14.8%

O=C1C2=C(Nc3ccccc3N2)OC1c1ccc2c(c1)OCO2 (stereo not drawn)
inactive: [1] 4.15% | [2] -9.95% | [3] -20.1% | [4] -7.9% | [5] -29.4% | [6] -0.1%

COc1cc(/C=N/NC(N)=S)cc(OC)c1
inactive: [1] -4.1% | [2] -11.2% | [3] -15.1% | [4] -35.9% | [5] -17.6% | [6] -11.8%

COc1cc2c(cc1N)-c1ccc(N)cc1C2O (stereo not drawn)
inactive: [1] 7.55% | [2] 3.65% | [3] -9.05% | [4] 17.3% | [5] 17.1% | [6] 1.05%

CCN(CC)CCOC(=O)c1ccc(N=Nc2ccc(O)cc2O)cc1
inactive: [1] -12.8% | [2] -2.7% | [3] -1.3% | [4] -21.7% | [5] -24.5% | [6] -17.1%

c1cc[n+](-c2nc3ccccc3[n-]2)cc1
inactive: [1] 2.75% | [2] -7% | [3] 6.25% | [4] -18.5% | [5] -13.8% | [6] 3.5%

CCCCC(CC)OC(=O)c1cccc(C)c1 (stereo not drawn)
inactive: [1] 9.15% | [2] 2.25% | [3] 17.8% | [4] -7.4% | [5] -0.05% | [6] 7.1%

CCC(=S)Nc1ccc(Cl)cc1
inactive: [1] -1.9% | [2] -44.6% | [3] -34.5% | [4] -21.2% | [5] -36.9% | [6] -35.4%

Cc1n(C)c(=O)c2ccccc2[n+]1C
inactive: [1] 5.35% | [2] 5.75% | [3] -7% | [4] -3.3% | [5] 1.95% | [6] 6.4%

O=C(CCCCC(=O)OC1CCCCC1)OC1CCCCC1
inactive: [1] -4.95% | [2] 3.65% | [3] -6.45% | [4] -60.3% | [5] -1.05% | [6] 10.8%

O=C(O)C1CCCCCC1
inactive: [1] 7.45% | [2] 0.65% | [3] 1.8% | [4] -2.55% | [5] 8.65% | [6] 2%

Cc1ccc(-n2[nH]nc(C#N)c2=O)cc1
inactive: [1] -6.75% | [2] -20.6% | [3] -23.9% | [4] -1.25% | [5] -27.1% | [6] 5.65%

O=C1CS(=O)(=O)CN1c1ccc(Cl)c(Cl)c1
inactive: [1] -17.4% | [2] -3.35% | [3] -7.65% | [4] 6% | [5] 7% | [6] 3.6%

CCCCC(CC)CO (stereo not drawn)
inactive: [1] -12.4% | [2] -25% | [3] -32.7% | [4] -108% | [5] -16.5% | [6] -20.3%

O=C(NNC(=O)c1ccc2ccccc2c1)c1cccc(Br)c1
inactive: [1] -21.1% | [2] -20.6% | [3] -6.55% | [4] 10.1% | [5] -5.6% | [6] -7.95%

COc1cc(C2c3cc4c(cc3OC(N3CCCCC3)C2C)OCO4)cc(OC)c1OC (stereo not drawn)
inactive: [1] -13.4% | [2] -20.1% | [3] -18.1% | [4] 0.15% | [5] -23.6% | [6] -12.6%

COC1=C2CC(C)CC(OC)C(O)C(C)/C=C(\C)C(OC(N)=O)C(OC)/C=C\C=C(/C)C(=O)NC(=C(C=NC(C)(C)C)C1=O)C2=O (stereo not drawn)
inactive: [1] 9.15% | [2] 23.2% | [3] 23.2% | [4] 46.1% | [5] 6.4% | [6] 18.5%

O=[N+]([O-])c1nccn1CCC[n+]1ccc2ccccc2c1
inactive: [1] -25.4% | [2] -7.7% | [3] -8.6% | [4] -2% | [5] -13.8% | [6] -17%

COc1ccc(-c2cc(N)c3c(c2O)C(=O)c2c(N)ccc(O)c2C3=O)cc1
inactive: [1] 13.3% | [2] 4.75% | [3] 4.75% | [4] -23.6% | [5] -4.65% | [6] 9.25%

COc1ccc(S(=O)(=O)/N=C(/C2CC3=CCC4C5CCC(=O)C5(C)CC(=O)C4C3(C)C2)N2CCCC2)cc1 (stereo not drawn)
inactive: [1] 5.75% | [2] 4.9% | [3] 1.85% | [4] -11.6% | [5] -1.35% | [6] -18%

Cc1ccc(C)c(CNC(=O)C2CCCCC2C(=O)O)c1 (stereo not drawn)
inactive: [1] 9.3% | [2] 33.6% | [3] 37.2% | [4] -0.6% | [5] 34.6% | [6] -3.2%

O=c1cc(CO)oc(C(Nc2cccc(Cl)c2)c2ccccc2)c1O (stereo not drawn)
inactive: [1] 34.2% | [2] -4.65% | [3] 23.1% | [4] -15.2% | [5] 10.2% | [6] 21.1%

Cc1ccc(S(=O)c2cccs2)cc1 (stereo not drawn)
inactive: [1] 2.15% | [2] -28.1% | [3] -49% | [4] -38.9% | [5] -18% | [6] -28.8%

COCCCC(O)CNC(C)C (stereo not drawn)
inactive: [1] -11.2% | [2] 7.1% | [3] -16.4% | [4] -18.2% | [5] 0.95% | [6] -5.95%

O=C(O)c1c[nH]c2cc(OCc3ccc(Br)cc3)ccc2c1=O
inactive: [1] 13.8% | [2] 0.65% | [3] -1.85% | [4] 6.9% | [5] 2.5% | [6] 9.45%

COC(=O)/C(C#N)=C/Sc1ccccc1
inactive: [1] 61.6% | [2] 33.7% | [3] 38% | [4] 7.2% | [5] 26.6% | [6] -7.7%

CC(C)CCCC(C)C1CCC2C3CCC4Cc5c(c6ccccc6n5C)CC4(C)C3CCC12C (stereo not drawn)
inactive: [1] -13.2% | [2] 35% | [3] -5.75% | [4] -27.8% | [5] -8.95% | [6] 21.9%

O=C(c1cccc(F)c1)c1ccccc1Cc1ccccc1
inactive: [1] -4.45% | [2] 4.2% | [3] -8.05% | [4] 19.4% | [5] -3.1% | [6] -11.4%

Cc1ccc(NC(=NCCCN(C)C)C(c2ccccc2)c2ccccc2)cc1
inactive: [1] -2.7% | [2] -0.25% | [3] -5.4% | [4] 0.4% | [5] 11.4% | [6] 13.4%

COc1cc2c(c(O)c1C)C(=O)CC(c1ccccc1)O2 (stereo not drawn)
inactive: [1] 15.4% | [2] -46.3% | [3] 16% | [4] 2.15% | [5] -4.25% | [6] 11.7%

COc1cc2c(cc1OC)C(=O)N(c1ccc(OCCN3CCCC3)cc1)C2=O
inactive: [1] -20.7% | [2] -17.9% | [3] 4.7% | [4] 19.4% | [5] 15.8% | [6] -10.4%

OCCSCCCCCSCCO
inactive: [1] -2.6% | [2] -7.7% | [3] -7.3% | [4] -2.15% | [5] -7.4% | [6] -15.3%

From PubChem BioAssay (NCI)
